In experiment [1] the test system is RAW-Dual. The experiment is described as follows: NF-kB SEAP reporter activity, fold change vs agonist alone; higher = enhanced NF-kB activity. Particulars: library stock concentration (final ~1000-fold dilution): 10 mM. Summed up: (§1)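 RAW-Dual macrophages were seeded in DMEM at 50,000 cells/well in 384-well plates, given 50 nL of library stock by pin tool, and given a PRR agonist 1 h later. Plates were held at 37 °C, 5% CO2 for 20 hours, after which supernatant was read for IRF by QuantiLuc luminescence and for NF-κB by QuantiBlue absorbance at 620 nm. Reporter activity is expressed as fold change over wells that received agonist alone. A well was called cytotoxic when IncuCyte confluency fell below 70% of agonist controls in both mask sets.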

Experiment [2] deals with RAW-Dual. Description: NF-kB SEAP reporter activity, fold change vs agonist alone; cytotoxicity flag (confluency mask): not cytotoxic; higher = enhanced NF-kB activity. An outline of the steps:
as §1

For experiment [3], the system named is RAW-Dual. Description: NF-kB SEAP reporter activity, fold change vs agonist alone; cytotoxicity flag (confluency mask): cytotoxic (confluency <70% of control); higher = enhanced NF-kB activity. An outline of the steps:
as §1

The mark [4] stands for this setting: cytotoxicity flag (confluency mask): not cytotoxic, agonist: Imiquimod (TLR7) […].
Where [5] appears, read: cytotoxicity flag (confluency mask): not cytotoxic, agonist: MPLA (TLR4) […].
Setting [6] is: agonist: ODN 1826 (TLR9) 0.5 ug/mL.
Setting [7] is: agonist: Pam2CSK4 (TLR2/6) 0.1 ug/mL.
[8] abbreviates: agonist: Pam3CSK4 (TLR2/1) 0.1 ug/mL.

Over roughly 2,900 compounds, “NF-kB SEAP reporter activity, fold change vs agonist alone” has its median near 0.99; the highest 2% begin near 2.6. The full list was thinned out, with the highest values kept by preference.

For `CNC(C)C(=O)NC(C(=O)N1CCCC1C(=O)Nc1snnc1-c1ccccc1)C1CCCCC1` (stereo not given), the “NF-kB SEAP reporter activity” value is 0.887 in the experiment with RAW-Dual [1] (setting [4]) and 0.824 in the experiment with RAW-Dual [1] (setting [5]).

Consider `CNC(C)C(=O)NC(C(=O)N1CCCC1C(=O)Nc1snnc1-c1ccccc1)C1CCCCC1` (stereo not given) (library stock concentration (final ~1000-fold dilution): 10 mM), for which the “NF-kB SEAP reporter activity” value is 0.612 in the experiment with RAW-Dual [2] (agonist: LPS (TLR4) 0.1 ug/mL), 0.875 in the experiment on RAW-Dual [2] (setting [6]), 0.972 in the experiment on RAW-Dual [2] (setting [7]) and 0.8 in the experiment on RAW-Dual [2] (setting [8]).

As to `O=C(Oc1coc(CSc2ncccn2)cc1=O)c1ccc([N+](=O)[O-])cc1`, the results for the “NF-kB SEAP reporter activity” value with RAW-Dual [1] (setting [4]) and with RAW-Dual [1] (setting [5]) were 0.717 and 1.01, respectively.

Regarding `O=C(Nc1ccccc1C(=O)O)c1cc(S(=O)(=O)c2ccccc2)ccc1Cl`, the results for the “NF-kB SEAP reporter activity” value with RAW-Dual [1] (setting [4]) and in the experiment with RAW-Dual [1] (setting [5]) were 0.883 and 1.01, respectively.

Take `O=C(Nc1ccccc1C(=O)O)c1cc(S(=O)(=O)c2ccccc2)ccc1Cl` (library stock concentration (final ~1000-fold dilution): 10 mM): the “NF-kB SEAP reporter activity” value in the experiment with RAW-Dual [2] (agonist: LPS (TLR4) 0.1 ug/mL) was 1.19; in the experiment with RAW-Dual [2] (setting [6]), 0.999; in the experiment with RAW-Dual [2] (setting [7]), 1.09; with RAW-Dual [2] (setting [8]), 1.13.

On to `O=C(Oc1cc(S(=O)(=O)c2ccccc2)ccc1[N+](=O)[O-])c1ccc(Cl)cc1` (library stock concentration (final ~1000-fold dilution): 10 mM), for which the “NF-kB SEAP reporter activity” value with RAW-Dual [2] (agonist: LPS (TLR4) 0.1 ug/mL) stood at 5.2; with RAW-Dual [2] (setting [6]), 2.09; with RAW-Dual [2] (setting [7]), 1.03; in the experiment on RAW-Dual [2] (setting [8]), 1.81.

As to `O=C(Oc1cc(S(=O)(=O)c2ccccc2)ccc1[N+](=O)[O-])c1ccc(Cl)cc1`, the “NF-kB SEAP reporter activity” value in the experiment with RAW-Dual [1] (setting [4]) is 1.32; in the experiment with RAW-Dual [1] (setting [5]), 2.59.

In the case of `O=C(Oc1coc(CSc2ncccn2)cc1=O)c1ccc([N+](=O)[O-])cc1` (library stock concentration (final ~1000-fold dilution): 10 mM), the “NF-kB SEAP reporter activity” value in the experiment with RAW-Dual [2] (agonist: LPS (TLR4) 0.1 ug/mL) turned out to be 1.26; with RAW-Dual [2] (setting [6]), 0.944; with RAW-Dual [2] (setting [7]) it was 1.19; in the experiment with RAW-Dual [2] (setting [8]) it was 0.981.

In the case of `COCCOc1cc(F)c2c(Nc3ccc(NC(=O)Cn4cc(C(C)C)nn4)cc3)ncnc2c1`, the “NF-kB SEAP reporter activity” value amounted to 1.14 in the experiment with RAW-Dual [1] (setting [4]) and 1.01 in the experiment on RAW-Dual [1] (setting [5]).

Take `COCCOc1cc(F)c2c(Nc3ccc(NC(=O)Cn4cc(C(C)C)nn4)cc3)ncnc2c1` (library stock concentration (final ~1000-fold dilution): 10 mM): the “NF-kB SEAP reporter activity” value with RAW-Dual [2] (agonist: LPS (TLR4) 0.1 ug/mL) worked out at 1.36; in the experiment on RAW-Dual [2] (setting [6]) it was 0.989; with RAW-Dual [2] (setting [7]), 1.16; with RAW-Dual [2] (setting [8]) it was 1.24.

As for `CC(C)c1cnn2c(NCc3ccccc3)cc(NCCCCCCN)nc12.Cl`, the “NF-kB SEAP reporter activity” value in the experiment on RAW-Dual [1] (cytotoxicity flag (confluency mask): cytotoxic (confluency <70% of control), agonist: Imiquimod (TLR7) […]) is 2.18; in the experiment with RAW-Dual [1] (cytotoxicity flag (confluency mask): cytotoxic (confluency <70% of control), agonist: MPLA (TLR4) […]) it was 0.882.

Take `CC(C)c1cnn2c(NCc3ccccc3)cc(NCCCCCCN)nc12.Cl` (library stock concentration (final ~1000-fold dilution): 10 mM): the “NF-kB SEAP reporter activity” value with RAW-Dual [3] (agonist: LPS (TLR4) 0.1 ug/mL) came to 0.271; in the experiment with RAW-Dual [3] (setting [6]), 0.234; with RAW-Dual [3] (setting [7]) it was 1.08; with RAW-Dual [3] (setting [8]), 1.5.

Regarding `COc1cc2c(cc1NS(=O)(=O)c1ccc(Br)cc1C)n(C)c(=O)n2C` (library stock concentration (final ~1000-fold dilution): 10 mM), the “NF-kB SEAP reporter activity” value in the experiment with RAW-Dual [2] (agonist: LPS (TLR4) 0.1 ug/mL) was determined as 1.73; in the experiment on RAW-Dual [2] (setting [6]) it was 1.23; with RAW-Dual [2] (setting [7]), 0.828; with RAW-Dual [2] (setting [8]), 1.08.

Turning to `COc1ccccc1S(=O)(=O)Nc1ccc2c(c1)CN(C)C(=O)N2` (library stock concentration (final ~1000-fold dilution): 10 mM), the “NF-kB SEAP reporter activity” value was 3.81 in the experiment with RAW-Dual [2] (agonist: LPS (TLR4) 0.1 ug/mL), 2.25 with RAW-Dual [2] (setting [6]), 0.457 in the experiment with RAW-Dual [2] (setting [7]) and 1.4 with RAW-Dual [2] (setting [8]).

As to `COc1ccccc1S(=O)(=O)Nc1ccc2c(c1)CN(C)C(=O)N2`, the “NF-kB SEAP reporter activity” value in the experiment on RAW-Dual [1] (setting [4]) was 2.14; in the experiment on RAW-Dual [1] (setting [5]), 2.51.

`COc1cc2c(cc1NS(=O)(=O)c1ccc(Br)cc1C)n(C)c(=O)n2C`: the “NF-kB SEAP reporter activity” value was 0.973 in the experiment on RAW-Dual [1] (setting [4]) and 1.39 with RAW-Dual [1] (setting [5]).

`COc1ccccc1N1CCN(CCCNc2cc(=O)n(C)c(=O)n2C)CC1.Cl` (library stock concentration (final ~1000-fold dilution): 10 mM): the “NF-kB SEAP reporter activity” value in the experiment with RAW-Dual [2] (agonist: LPS (TLR4) 0.1 ug/mL) is 1.02; with RAW-Dual [2] (setting [6]) it was 0.978; with RAW-Dual [2] (setting [7]) it was 1.06; with RAW-Dual [2] (setting [8]), 1.17.

Regarding `COc1ccccc1N1CCN(CCCNc2cc(=O)n(C)c(=O)n2C)CC1.Cl`, the entries for the “NF-kB SEAP reporter activity” value with RAW-Dual [1] (setting [4]) and in the experiment with RAW-Dual [1] (setting [5]) were 1.18 and 0.935, respectively.

`CN1C(=N)NC(C)(c2cc(NC(=O)c3ccc(F)cn3)ccc2F)CS1(=O)=O` (stereo not given): the “NF-kB SEAP reporter activity” value was determined as 0.847 with RAW-Dual [1] (setting [4]) and 0.931 in the experiment on RAW-Dual [1] (setting [5]).

`CN1C(=N)NC(C)(c2cc(NC(=O)c3ccc(F)cn3)ccc2F)CS1(=O)=O` (stereo not given) (library stock concentration (final ~1000-fold dilution): 10 mM): the “NF-kB SEAP reporter activity” value in the experiment on RAW-Dual [2] (agonist: LPS (TLR4) 0.1 ug/mL) was 0.906; in the experiment with RAW-Dual [2] (setting [6]), 0.673; with RAW-Dual [2] (setting [7]), 0.747; with RAW-Dual [2] (setting [8]), 0.657.

On to `O=C(CCCCCN1C(=O)c2cccc3cccc(c23)C1=O)NO` (library stock concentration (final ~1000-fold dilution): 10 mM), for which the “NF-kB SEAP reporter activity” value in the experiment on RAW-Dual [3] (agonist: LPS (TLR4) 0.1 ug/mL) was 3.67; in the experiment with RAW-Dual [3] (setting [6]), 2.57; in the experiment with RAW-Dual [3] (setting [7]) it was 1.28; in the experiment with RAW-Dual [3] (setting [8]), 2.06.

Regarding `COc1ccc(-n2c(SCCCN3C(=O)c4cccc5cccc(c45)C3=O)nnc2-c2ccncc2)cc1`, the “NF-kB SEAP reporter activity” value was 1.08 in the experiment on RAW-Dual [1] (setting [4]) and 1.32 with RAW-Dual [1] (setting [5]).

For `O=C(O)CN1C(=O)c2cccc3cccc(c23)C1=O` (library stock concentration (final ~1000-fold dilution): 10 mM), the “NF-kB SEAP reporter activity” value worked out at 0.89 in the experiment with RAW-Dual [2] (agonist: LPS (TLR4) 0.1 ug/mL), 0.942 in the experiment on RAW-Dual [2] (setting [6]), 1.03 in the experiment on RAW-Dual [2] (setting [7]) and 1.06 with RAW-Dual [2] (setting [8]).

For the origin of these results see the supplement of paper PMC10037445.
